Assay results from PMC5540273 (PLoS ONE, 2017).

Assays:
[1] = test system: KIT
[2] = test system: LCK
[3] = test system: T1, LOK
T1 construct: gene STK10

[4] = test system: LTK
[5] = test system: LIMK1
[6] = test system: T2, LZK
T2 construct: gene MAP3K13

[7] = test system: MAP4K2
[8] = test system: LYN
[9] = test system: T3, JNK3
T3 construct: gene MAPK10

[10] = test system: MAK
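Note: kd values determined as follow-up on hits from a single-replicate KINOMEscan panel screen.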

Question: For `CC(C)(C)c1ccc(C(=O)Nc2cn3cc(-c4cccnc4)ccc3n2)cc1`, which Kd [1] is on record?
Answer: Its Kd is 320 nM.

Question: Which Kd [2] does the source give for `Cc1ccccc1-n1cnc2c(N)ncnc21` [SKF-97510] here?
Answer: Its Kd is > 10000 nM.

Question: How did the Kd [1] turn out when `O=C(Nc1ccccc1)Nc1cccc(Oc2ccc3nccn3n2)c1` was run?
Answer: The Kd was 0.94 nM.

Question: For `Cc1ccc(C(=O)Nc2ccc(Nc3ccnc4cc(-c5ccccn5)ccc34)cc2O)cc1.Cl` [GW440146], which Kd [1] is on record?
Answer: Its Kd is 2200 nM.

Question: And the Kd [2]?
Answer: Its Kd is 260 nM.

Question: Which Kd [2] does the source give for `COc1cc2nccc(Nc3ccc(NC(=O)c4ccc(C)cc4)c(O)c3)c2cc1OC.Cl` [GW440132] here?
Answer: The Kd was 560 nM.

Question: How did the Kd [3] turn out when `Cn1ccc2ncnc(Oc3ccc(Nc4nc5ccccc5[nH]4)cc3)c21` was run?
Answer: The Kd was 200 nM.

Question: `Cc1ccc(NC(=O)Nc2cccc(Cl)c2)cc1-c1ccc(C(=O)Nc2ccncc2)cc1` [GSK1398468] was tested. Which Kd [1] did it give?
Answer: The Kd was 180 nM.

Question: With `O=C(O)COc1ncnc2cc(-c3ccc4[nH]ncc4c3)sc12` as the molecule, how does the Kd [4] read?
Answer: The Kd was > 10000 nM.

Question: Which Kd [5] does the source give for `COc1ccc(C2=C(Nc3cccc(C(=O)O)c3)C(=O)NC2=O)cc1` [SB-390765] here?
Answer: Its Kd is > 10000 nM.

Question: Which Kd [6] does the source give for `O=C(Nc1n[nH]c2cc(-c3cccc(F)c3F)ccc12)C1CC1` [SB-733894] here?
Answer: Its Kd is > 10000 nM.

Question: For `Cc1cc(-c2ccc3c(c2)CC[C@@H](N[C@@H](C)c2ccccc2)C3)cnc1N.Cl` [GW412617], which Kd [7] is on record?
Answer: Its Kd is 43 nM.

Question: Which Kd [8] does the source give for `O=c1cc(N2CCOCC2)nc2n(Cc3cccc(Cl)c3Cl)ccn12` [GSK2286295] here?
Answer: The Kd was > 10000 nM.

Question: How did the Kd [1] turn out when `Cc1ccc(NC(=O)Nc2cc(C(C)(C)C)nn2-c2ccccc2)cc1` [GSK1014915] was run?
Answer: Its Kd is 260 nM.

Question: How did the Kd [4] turn out when `Nc1ncnc2[nH]c(-c3ccccc3)nc12` [AH5015] was run?
Answer: The Kd was > 10000 nM.

Question: Which results are given for `COC(=O)c1c(-c2ccccc2)c2cc(OC)ccc2c(=O)n1Cc1ccccc1`?
Answer: Kd [9]: 110 nM; Kd [1]: 170 nM

Question: How did the Kd [1] turn out when `Cn1ccc2ncnc(Oc3ccc(NC(=O)Nc4ccccc4)cc3)c21` was run?
Answer: The Kd was 0.6 nM.

Question: What about the Kd [3] of the same molecule?
Answer: Its Kd is 280 nM.

Question: For `CC(=O)Nc1nc2cnc(Nc3cc(NC(=O)c4cccc(CCC#N)c4)ccc3C)nc2s1`, which Kd [1] is on record?
Answer: Its Kd is > 10000 nM.

Question: With `COc1cccc(-c2cc(-c3c[nH]nc3-c3ccccn3)ccn2)c1` [GW680338] as the molecule, how does the Kd [10] read?
Answer: The Kd was > 10000 nM.

Question: How did the Kd [3] turn out when `COc1cc2ncn(-c3cc(OCC4CCCO4)c(C(N)=O)s3)c2cc1OC` (stereo not shown) [GSK204607] was run?
Answer: Its Kd is 100 nM.

Question: How did the Kd [1] turn out when `Cc1ccc(NC(=O)Nc2cccc(C(F)(F)F)c2)cc1` [GSK955403] was run?
Answer: Its Kd is 240 nM.

Question: Which Kd [3] does the source give for `Cc1nnc(-c2ccc3occ(-c4ccc(S(C)=O)cc4)c3c2)[nH]1` (stereo not shown) here?
Answer: The Kd was > 10000 nM.

Question: For `COC(=O)c1c(-c2ccccc2)c2cc(C(=O)O)ccc2c(=O)n1Cc1ccccc1`, which Kd [1] is on record?
Answer: The Kd was 100 nM.

Question: `Cc1cccc(-c2nc(-c3ccc(S(C)(=O)=O)cc3)sc2-c2ccnc(NCCc3ccccc3)c2)c1` was tested. Which Kd [1] did it give?
Answer: The Kd was 120 nM.

Question: With `Cn1ccc2ncnc(Oc3cccc(C(=O)Nc4ccccc4)c3)c21` as the molecule, how does the Kd [5] read?
Answer: The Kd was > 10000 nM.

Question: How did the Kd [4] turn out when `O=C1NC(=O)C(N2CCc3ccccc32)=C1c1ccccc1Cl` [SB-373598] was run?
Answer: Its Kd is > 10000 nM.
